# Data taken from PubChem BioAssay.
# Values without a mark were called inactive. The rule behind the calls is not given here.
# Molecular target: Pantothenate synthetase (Mycobacterium tuberculosis (strain ATCC 25618 / H37Rv)) (UniProt P9WIL5)
# Assay: Recombinant Mtb pantothenate synthetase (PanC) inhibitors, coupled enzyme, confirmatory (AID 375);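 note: 0% = full reaction with vehicle and 100% = no enzyme background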
# Conditions: coupled enzyme assay; at 10 µM, hits give high values
# Sequence of Pantothenate synthetase (Mycobacterium tuberculosis (strain ATCC 25618 / H37Rv)) (P9WIL5 whole entry, looked up): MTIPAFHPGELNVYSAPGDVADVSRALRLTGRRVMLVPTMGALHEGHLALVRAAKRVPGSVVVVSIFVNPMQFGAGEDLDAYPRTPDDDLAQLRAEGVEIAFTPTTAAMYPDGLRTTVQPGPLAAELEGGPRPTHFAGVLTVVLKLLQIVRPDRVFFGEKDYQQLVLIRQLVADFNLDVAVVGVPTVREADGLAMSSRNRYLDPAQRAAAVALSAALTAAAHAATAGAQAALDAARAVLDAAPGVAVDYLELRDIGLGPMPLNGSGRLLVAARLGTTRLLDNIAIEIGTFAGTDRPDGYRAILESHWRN
row,Compound,inhibition [%]
1,Cc1ccc(S(=O)(=O)CCC(=O)Nc2ccc3c(c2)OCO3)cc1,6
2,COc1ccc(C2C(C(=O)Nc3cccnc3)=C(C)Nc3nc(-c4cccs4)nn32)cc1OC (stereo not given),6
3,O=C(CCNC(=O)Cn1ccc2ccccc2c1=O)NCCN1CCc2ccccc2C1,3
4,CC(NC(=O)c1ccco1)c1ccc2c(c1)OCCO2 (stereo not given),0
5,Cc1cc(C)nc(SCC(=O)Nc2ncc3c(n2)CCCC3=O)n1,0
6,Cc1ccc(-n2ncc(C(=O)N3CCc4ccccc4C3)c2NC(=O)c2ccco2)cc1C,0
7,Cc1nc(NCc2ccc3c(c2)OCO3)c2oc3ccccc3c2n1,1
8,CCOC(=O)c1[nH]c2ccc(C)cc2c1NC(=O)CN1CCCCC1,3
9,COc1ccc(OC)c(NC(=O)CCN2CCN(c3ccccc3F)CC2)c1,4
10,N#CCc1c(C#N)c(N)nc(N2CCN(S(=O)(=O)c3ccccc3)CC2)c1C#N,6
11,COc1cccc(C(=O)CN2CCC(NC(=O)NC3CCCCC3)CC2)c1,6
12,CC(=O)c1ccc(OCC(O)CN2CCN(Cc3ccc4c(c3)OCO4)CC2)cc1 (stereo not given),3
13,COc1ccc(OC)c(C2=NOC(C(=O)Nc3cc(C)nn3-c3ccccc3)C2)c1 (stereo not given),0
14,Cc1cccc(Cn2c(=O)n(Cc3ccco3)c(=O)c3ccccc32)c1,0
15,O=C(CNc1ccc(Oc2ccccc2)cc1)N1CCOCC1,0
16,COCCCNC(=O)CCc1nc2cccnc2n1Cc1ccc(OC)cc1,0
17,COC(=O)c1ccc(-c2ccc(CNCC(O)c3ccccc3)o2)cc1 (stereo not given),1
18,CCn1nc(C(=O)O)c(=O)c2cc3c(cc21)OCO3,5
19,CCN1CCCC1CNC(=O)CS(=O)(=O)Cc1nc(-c2ccccc2C)oc1C (stereo not given),0
20,Nc1nc(N)nc(-c2ccccc2)n1,0

row,Compound,inhibition [%]
1,COc1ccc(OC)c(NC(=O)CSc2nnc(Cc3cccn3C)n2-c2ccc(F)cc2)c1,0
2,CC1Cc2ccccc2N1C(=O)COC(=O)Cn1nnc(-c2ccccc2)n1 (stereo not given),13
3,CCOC(=O)C1CCCN(C(=O)c2ccc(CS(=O)(=O)Cc3ccccc3C)o2)C1 (stereo not given),3
4,Nc1nnc(Cc2ccc(Cl)cc2)s1,4
5,Cc1cc(NC(=O)c2cc3ccccc3o2)cc(C)c1OCC(=O)N1CCOCC1,0
6,CCSc1ccccc1C(=O)Nc1cccc(OC)c1,0
7,O=c1ccn(Cc2ccccc2Cl)cc1,0
8,CC1=C(C(=O)OC2CCCCC2)C(c2ccc(C)o2)C2=C(CC(C)(C)CC2=O)N1 (stereo not given),0
9,Cc1nc(NC2=NCN(CCc3ccccc3)CN2)nc2c(C)cccc12,0
10,Cc1ccc(CC23CN4CCN(CC(C4)C2O)C3)c(C)c1 (stereo not given),1
11,CC(C)(C)Cc1nc(-c2ccccn2)no1,0
12,CCOc1cc(S(=O)(=O)NCc2ccc3c(c2)OCO3)ccc1F,2
13,COCCN1CCN(c2c(C)c(C)nc3cc(-c4cccc(OC)c4)nn23)CC1,0
14,O=C(CSc1nnnn1-c1ccccc1Cl)Nc1ccc2c(c1)OCCO2,8
15,CCc1nnc(NC(=O)CSc2nc(-c3ccc(OC)cc3)ns2)s1,0
16,CCOC(=O)Nc1ccc2c(c1)N(C(=O)CCN1CCOCC1)c1ccccc1S2,3
17,COc1cc(C2NC(=O)NC(C)=C2C(=O)OCC2CCCO2)ccc1O (stereo not given),0
18,COc1ccc(S(=O)(=O)Nc2ccc(F)c(F)c2)cc1Cl,0
19,CCOC(=O)c1ccc(N2C(=O)CC(N(C)CCc3ccc(OC)c(OC)c3)C2=O)cc1 (stereo not given),2
20,CC(c1nnc(SCC(=O)Nc2sccc2C#N)n1-c1ccc(Cl)cc1)N(C)C (stereo not given),0
